Among the data in PubChem BioAssay (NCI) are growth values, retold here.

SMILES strings stand for the structures. Several values for one entry are separate records, joined by “and”; a condition that tells them apart may be missing. Equal values may be shown once. Compounds without any hit were thinned out: in the full panel of roughly 83,000, 20% have a hit.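 Plates (96-well) were seeded with cells, treated with compound at one concentration, and incubated for 48 hours before percent growth was determined.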 Values without a mark were called inactive. Activity calls are given as the source filed them. Rule for the calls: active = growth percent below 10; inactive = the rest.

The test system of the assay is HL-60(TB) leukemia. Kind of assay: NCI-60 one-dose screen, 48 h (100 = growth as untreated, 0 = no growth, -100 = all killed). The note with it: 10 µM unless noted.
Consider `CC1(C)C2CC1C1(/C=N\Nc3ccccc3)C(C2)C(C#N)(C#N)C1(C#N)C#N` (centres undefined), for which the growth is 89.9%. For `COC(=O)CCCNc1c(-c2c(O)c(O)cc3c(O)c(-c4c(C)cc5c(-c6nc7ccccn7c6NCCCC(=O)OC)c(O)c(O)cc5c4O)c(C)cc23)nc2ccccn12`, the growth is 91.7%. Turning to `CCCCn1c(C)nc2ccc(Nc3nc(N4CCN(C)CC4)nc4nc[nH]c34)cc21`, the growth is 99.8%. Regarding `O=C1C(=O)N(CCCCn2cc(CO)nn2)c2ccccc21`, the growth is 91.9%. The value for `CC1Cc2c(Cl)ncnc2N(C)c2ccc(F)cc21` (centres undefined) was 91.6%; that for `CCn1cc(C(=O)N/N=C/c2cccs2)c(=O)c2cc(F)c(N3CCNC(C)C3)c(F)c21` (centres undefined) was 105%; that for `COC(=O)c1nc(-c2ccc(C)cc2)oc1S(=O)(=O)c1cccc(OC)c1` was 44.7%. The value for `CCOC(=O)N1CCN(CCCCl)CC1` was 85.6%; that for `COc1cnc2c(c1)C(=O)c1c-2n(CCCN2CCN(C)CC2)c(=O)c2cc([N+](=O)[O-])ccc12` was -54% (active); that for `COc1cc(-c2nc(SCCC(C)C)nc(Nc3ccccc3Cl)c2C#N)cc(OC)c1OC` was 101%. As to `COc1ccc(/C(=C/c2cc(OC)c(OC)cc2[N+](=O)[O-])C(=O)O)cc1`, the growth was 98.5%. As for `Cc1ccc(/C=C/C(=O)c2ccc(N)cc2)c(C)c1`, the growth was 60.3%. Next, `COC[C@@H](C)n1c(C2CCOCC2)nc2c1C1C=C(OC)C(c3c(C)noc3C)=CC1N=C2` (some centres undefined): 11.8%; `COc1ccc(S(=O)(=O)Nc2ccc(OCc3nnc(-c4ccc(Cl)cc4)o3)c(F)c2)cc1`: 51.2%; `CCCCOc1ccc(/C=N/Nc2cc(C)nc3ccc(Cl)cc23)cc1`: -30.2% (active). Regarding `Cc1ccc(-c2nnc(COc3ccc(-c4nnc(N)s4)cc3)o2)cc1`, the growth is 96.4%. In the case of `CC(C)c1cc(CNc2nc(Nc3cc(C4CC4)[nH]n3)cc(N3CCN(C)CC3)n2)on1`, the growth was -32.9% (active). As for `CC(C)(C)C1=CC(=O)C(C(C)(C)C)=CC1=O`, the growth was 92.5% and 106%. In the case of `Cc1cc(C)cc(S(=O)(=O)n2ccc(-c3ccc4c(c3)CCC(C)(C)O4)n2)c1`, the growth is 99.8%. In the case of `O=CC1(C2(C=O)c3ccccc3-c3ccccc32)c2ccccc2-c2ccccc21`, the growth was -52.3% (active). The value for `COc1cc(NC(N)=NCCC(C)(C)c2ccc(C(F)(F)F)cc2)ncc1C#N` was -34.6% (active); that for `O=C(NNc1ccccc1)OCc1ccccc1` was 5.98% (active). As for `N#Cc1cc(-c2nc3ccccc3s2)c(=O)n(NS(=O)(=O)c2ccc(Cl)cc2)c1N`, the growth was 103%. For `Cc1c(C(=O)NCCN2CCOCC2)cn2ncnc(Oc3ccc(NC(=O)Nc4ccc(Cl)c(C(F)(F)F)c4)cc3)c12`, the growth was -0.946% (active).
